A selection: hits, their analogues and other compounds. The true share with any hit is near 4%.
TROY NFkB inh = inhibitors of TROY-driven NF-kB signaling, primary screen, Q293 LMP1-TROYcd cells, NF-kB luciferase, uHTS; Q293 LMP1-TROYcd NF-kB luciferase reporter, 4 h; inhibition, % at 10 µM; 360,000 compounds, 0.98% hits;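 active = compounds whose plate-normalised and pattern-corrected inhibition of the luciferase reporter signal at the single screening dose is 50% or more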
HIF-2a block = HIF-2a reporter inhibitors, primary screen, luminescence, 786-0 RCC cells. 786-0 RCC cells HIF-2a reporter, luciferase luminescence, overnight. inhibition, % at 18.8 µM. 360,000 compounds, 0.72% hits;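 active = inhibition of the luminescence signal of 40% or more relative to plate controls, in a single-dose primary screen at 18.75 µM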
KKLEB tox = cytotoxicity in KKLEB CF airway cells, primary screen, cytotoxicity control for CF NF-kB inhibitor project, cell-based, uHTS, fluorescence assay plates | KKLEB CF airway cells viability, ATPlite luminescence, overnight; hits give low values; cells stimulated with P. aeruginosa culture filtrate | activity change (cytotoxicity), % at 5 µM | 360,000 compounds, 0.36% hits;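 active = corrected activity change at or below -50% at 5 µM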
CF NFkB block = inhibitors of PAF-induced NF-kB signaling, primary screen, cell-based, GFP fluorescence, uHTS; KKLEB NF-kB-GFP reporter, GFP fluorescence overnight; inhibition, % at 5 µM; 360,000 compounds, 0.86% hits; AID 588850, 2011;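 active = at least 50% inhibition at 5 µM, scaled per plate between neutral and stimulator controls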;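 also: PAF is a Pseudomonas aeruginosa culture filtrate used as stimulus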
TWEAK Fn14 block = inhibitors of TWEAK-Fn14 signaling, primary screen, luciferase reporter cells, uHTS; TWEAK-stimulated Fn14 reporter cells, luciferase luminescence, 8 h; inhibition, % at 10 µM; 360,000 compounds, 2% hits; in the data active = inhibition above about 50%
Peg3 promoter = Peg3 promoter-driven luciferase inhibitors, primary screen, cell-based, HeLa, luciferase luminescence; inhibition, % at 20 µM; HeLa PEG-Prom luciferase reporter, overnight; AID 588405, 2011; 360,000 compounds, 1.7% hits;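 active = inhibition of at least 50% at 20 µM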
Numbers stand for hits; - = inactive; . = no result given.

SMILES	TROY NFkB inh	HIF-2a block	KKLEB tox	CF NFkB block	TWEAK Fn14 block	Peg3 promoter
COc1ccc2nc(NC(=O)C3CCN(S(=O)(=O)c4cccc5nsnc45)CC3)sc2c1	61.5	-	-	-	97.3	81.3
N#Cc1ccc(NC(=O)COC(=O)C2CCC2)cc1	-	-	-	-	-	-
Cc1ccc(C)c(NC(=S)NNC(=O)c2ccc(Br)o2)c1	-	-	-	-	-	-
Cc1ccc2nc(-c3ccc(NC(=O)COC(=O)c4ccc(Br)o4)cc3)sc2c1	-	-	-	-	59.2	-
COc1ccc(N=Nc2cc(OC)c(N)cc2OC)cc1	-	-	-	-	-	-
COc1ccc(Nc2cccccc2=O)cc1	-	-	-	-	-	-
Cc1nnc(NC(=O)CSc2nc(CC(C)C)nc3c2c(=O)n(C)c(=O)n3C)s1	-	-	-	-	-	-
Cc1c(NC(=O)CCc2ccc(S(=O)(=O)N3CCOCC3)cc2)c(=O)n(-c2ccccc2)n1C	-	-	-	-	-	-
CCOc1ccc(C(c2c(NC(=O)c3ccco3)sc(C)c2C)N2CCOCC2)cc1 (configuration not stated)	-	-	-	-	66.5	-
CC1(C(=O)NS(=O)(=O)c2ccc(Cl)cc2)CCN1C(=O)c1ccccc1CCc1ccccc1 (configuration not stated)	-	-	-	-	-	-
Nc1c(C(=O)NCCN2CCOCC2)c2nc3ccccc3nc2n1CCc1ccccc1	69	-	-	-	-	-
CC(C(=O)O)c1ccc(N2Cc3ccccc3C2=O)cc1 (configuration not stated)	-	-	-	-	70	-
CCOc1ccc(S(=O)(=O)N/N=C(\C)Cc2ccc(OC)cc2)cc1	-	-	-	-	-	-
CC(=O)NCCNC(=O)c1ccc(CSc2nc3ccccc3s2)cc1	69	-	-	-	85	-
O=C(C[C@H]1C[C@@H]2c3cc(NS(=O)(=O)c4ccccc4)ccc3O[C@@H]2[C@H](CO)O1)N1CCOCC1	-	-	-	-	-	-
COc1ccccc1NC(=O)N1CCN(c2ccccn2)CC1	-	-	-	-	-	-
COc1ccccc1C(=O)N1CCN(Cc2ccc3c(c2)OCO3)CC1	-	-	-	-	-	-
Oc1ccc(/C=C/c2ccc3ccccc3n2)cc1	74	-	-	-	92	-
O=C(NC1CCCCC1)C(c1ccncc1)N(Cc1ccccc1)C(=O)c1ccc(-c2ccccc2)[nH]1 (configuration not stated)	-	-	-50	-	-	-
CCN1C(=O)/C(=C/c2nc3ccccc3c(=O)n2-c2ccc(C)cc2)c2ccccc21	-	-	-	-	67.5	-
Cc1cccc(N(CC(=O)NCc2ccco2)C(=O)CCC(=O)Nc2nccs2)c1C	-	-	-	-	-	-
CCn1cc(/C=C(\NC(=O)c2ccc(OC)c(OC)c2)C(=O)NCCCO)c2ccccc21	-	-	-	-	-	-
COc1cc(Nc2ccn3nc(-c4ccccc4Cl)cc3n2)cc(OC)c1OC	-	-	-	-	60.5	-
CN(CC(=O)NCC1CCCO1)S(=O)(=O)c1ccc(Br)cc1 (configuration not stated)	-	-	-	-	-	-
O=C(NCc1ccccc1Cl)c1ccc2nnsc2c1	-	-	-	-	-	-
SMILES	TROY NFkB inh	HIF-2a block	KKLEB tox	CF NFkB block	TWEAK Fn14 block	Peg3 promoter
CC1CCC(C(C)C)C(OCC(O)CNC(C)c2ccccc2)C1 (configuration not stated)	-	-	-	-	-	106
Cc1cc(N2CC(C(=O)Nc3nccs3)CC2=O)ccc1C(C)C (configuration not stated)	-	-	-	-	-	-
Cc1ccc2[nH]c(CNC(=O)C3CCCCC3)cc2c1	53	-	-	-	72	-
Fc1ccc2[nH]c3c(N4CCc5ccccc5C4)ncnc3c2c1	-	-	-	-	58.5	-
CN(C)c1nc(N/N=C\c2ccc(Cl)c([N+](=O)[O-])c2)nc(Nc2ccc(F)cc2)n1	-	-	-	-	-	65
Cc1ccc(NC(=O)C(C)N2C(=O)c3ccccc3C2=O)cc1C (configuration not stated)	-	-	-	-	-	-
CN(C)S(=O)(=O)c1ccc(C(=O)NCCN2C(=O)S/C(=C\c3cccnc3)C2=O)cc1	-	-	-	-	-	-
Cc1cccc(N2CC(C(=O)Nc3nnc(SCC(=O)NCC4CCCO4)s3)CC2=O)c1 (configuration not stated)	-	-	-	-	-	-
CCC(CO)Nc1ncnc2c1cnn2-c1ccc(OC)cc1 (configuration not stated)	-	-	-	-	54	-
O=C(Nc1cccc(NC(=O)c2cccs2)c1)c1ccc([N+](=O)[O-])o1	-	-	-	-	-	55
CCCn1c(NC(=O)c2cccc(S(=O)(=O)N3CCCC3)c2)nc2ccccc21	-	-	-	74	-	97
O=C(CC(=O)N/N=C\c1ccccc1[N+](=O)[O-])NCCc1ccccc1	-	-	-	-	-	-
O=C(NCCCl)Nc1cc([N+](=O)[O-])ccc1Cl	62	-	-	-	-	-
CCOC(=O)C1CCN(C(=O)COC(=O)CNC(=O)c2ccc(C(C)(C)C)cc2)CC1	-	-	-	-	-	-
Cc1ccc(CS/C(Nc2ccccc2C)=C(\C#N)C(=O)NCc2ccco2)c(C)c1	-	-	-	-	-	51
Cc1cc(C)n2nc(SC(C)C(=O)NCc3ccco3)nc2n1 (configuration not stated)	-	-	-	-	-	-
COc1ccc(Cc2nn3c(-c4ccccc4Br)nnc3s2)cc1	-	-	-	52.8	-	-
CCN(CC)S(=O)(=O)c1cccc2cc(C(=O)O)c(O)cc12	.	-	-	-	78.9	-
NC(=O)Cn1cc(C(=O)c2cccs2)c2ccccc21	-	-	-	-	-	-
Cc1cc(C)cc(NC(=S)N(C)C)c1	-	-	-	-	-	-

Source: PubChem BioAssay (Sanford-Burnham Center for Chemical Genomics)
